The results in this text go back to PMC7862700, “An all-to-all approach to the identification of sequence-specific readers for epigenetic DNA modifications on cytosine”.

What all share (assay): DAPPL (digital affinity profiling via proximity ligation, sequencing); 10 mM Tris-HCl pH 7.5, 50 mM NaCl, 1 mM DTT, 4% glycerol, room temperature, 30 min; GST-TFs on glutathione beads, 16-mer random dsDNA library, 0.1% formaldehyde crosslink after washing; high values mean tight binding
For one assay, the target named is T1, FEV (Homo sapiens, UniProt Q99581 1-238).
T1 sequence: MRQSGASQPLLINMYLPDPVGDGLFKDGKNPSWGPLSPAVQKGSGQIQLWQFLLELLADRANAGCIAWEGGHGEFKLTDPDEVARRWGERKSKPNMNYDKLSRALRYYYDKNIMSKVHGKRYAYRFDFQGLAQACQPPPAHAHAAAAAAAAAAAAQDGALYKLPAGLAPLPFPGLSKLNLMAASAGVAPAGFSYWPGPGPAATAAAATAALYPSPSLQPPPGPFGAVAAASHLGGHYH
The note with it: protein: recombinant; tags: N-terminal GST; dsDNA, one strand shown. In outline:
(§1)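 Pools were built from human transcription factors expressed in yeast as GST fusions, captured on glutathione beads and DNA-barcoded, along with a tag-only sample. Incubation with 200 nmole of a 16-mer random double-stranded DNA library lasted 30 min at room temperature in Tris/NaCl/DTT/glycerol buffer, and was followed by washing, 0.1% formaldehyde crosslinking, proximity ligation, PCR amplification and Illumina NextSeq500 sequencing. Binding signal is the quotient of each hexamer's read frequency for a factor and its frequency for the tag-only sample.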

The target in a further assay is ETV5 (Homo sapiens, UniProt P41161 1-510). The conditions noted are these: protein: recombinant; tags: N-terminal GST; dsDNA, one strand shown. An outline of the steps:
as §1

In another assay the target is HSF1 (Homo sapiens, UniProt Q00613 1-529). The conditions noted are these: protein: recombinant; tags: N-terminal GST; chain copies: 3; dsDNA, one strand shown. An outline of the steps:
as §1

Another assay has as its target T2, SPIC (Homo sapiens, UniProt Q8N5J4 1-248).
T2 sequence: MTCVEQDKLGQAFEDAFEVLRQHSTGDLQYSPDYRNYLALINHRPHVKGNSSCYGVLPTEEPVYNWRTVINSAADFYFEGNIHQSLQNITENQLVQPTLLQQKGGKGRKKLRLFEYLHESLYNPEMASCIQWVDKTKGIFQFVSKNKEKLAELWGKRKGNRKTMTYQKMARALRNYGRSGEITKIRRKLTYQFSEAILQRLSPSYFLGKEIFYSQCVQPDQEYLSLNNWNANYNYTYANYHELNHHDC
The conditions noted are these: protein: recombinant; tags: N-terminal GST; dsDNA, one strand shown. An outline of the steps:
as §1

The target in a further assay is ELF4 (Homo sapiens, UniProt Q99607 1-663). The conditions noted are these: protein: recombinant; tags: N-terminal GST; dsDNA, one strand shown. An outline of the steps:
as §1

For another assay, the target named is T3, ELK4 (Homo sapiens, UniProt P28324-2 1-405).
T3 sequence: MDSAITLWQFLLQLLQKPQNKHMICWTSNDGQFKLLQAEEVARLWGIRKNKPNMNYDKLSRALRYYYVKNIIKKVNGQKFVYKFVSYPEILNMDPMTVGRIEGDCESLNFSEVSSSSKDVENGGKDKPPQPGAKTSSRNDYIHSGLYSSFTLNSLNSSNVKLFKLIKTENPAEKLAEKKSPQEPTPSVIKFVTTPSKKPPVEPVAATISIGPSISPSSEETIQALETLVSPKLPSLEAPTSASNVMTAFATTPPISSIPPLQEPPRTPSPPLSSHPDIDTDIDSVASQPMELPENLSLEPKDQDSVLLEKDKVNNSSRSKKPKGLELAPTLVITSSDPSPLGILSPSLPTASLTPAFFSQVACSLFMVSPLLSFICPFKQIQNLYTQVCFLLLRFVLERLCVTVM
The conditions noted are these: protein: recombinant; tags: N-terminal GST; dsDNA, one strand shown. An outline of the steps: as §1

Another assay concerns the target T4, ETV2 (Homo sapiens, UniProt O00321 1-342).
T4 sequence: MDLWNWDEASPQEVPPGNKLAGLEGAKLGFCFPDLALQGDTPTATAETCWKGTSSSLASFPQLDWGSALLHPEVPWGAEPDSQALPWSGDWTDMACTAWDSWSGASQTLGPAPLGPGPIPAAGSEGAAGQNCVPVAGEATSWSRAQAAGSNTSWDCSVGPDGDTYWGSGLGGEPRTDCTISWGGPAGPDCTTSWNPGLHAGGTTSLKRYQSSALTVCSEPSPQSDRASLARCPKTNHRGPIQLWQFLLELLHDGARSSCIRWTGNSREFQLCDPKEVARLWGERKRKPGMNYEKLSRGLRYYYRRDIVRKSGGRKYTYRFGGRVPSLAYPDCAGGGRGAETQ
The note with it: protein: recombinant; tags: N-terminal GST; dsDNA, one strand shown. An outline of the steps: as §1

Another assay deals with T5, ELF3 (Homo sapiens, UniProt P78545 1-371).
T5 sequence: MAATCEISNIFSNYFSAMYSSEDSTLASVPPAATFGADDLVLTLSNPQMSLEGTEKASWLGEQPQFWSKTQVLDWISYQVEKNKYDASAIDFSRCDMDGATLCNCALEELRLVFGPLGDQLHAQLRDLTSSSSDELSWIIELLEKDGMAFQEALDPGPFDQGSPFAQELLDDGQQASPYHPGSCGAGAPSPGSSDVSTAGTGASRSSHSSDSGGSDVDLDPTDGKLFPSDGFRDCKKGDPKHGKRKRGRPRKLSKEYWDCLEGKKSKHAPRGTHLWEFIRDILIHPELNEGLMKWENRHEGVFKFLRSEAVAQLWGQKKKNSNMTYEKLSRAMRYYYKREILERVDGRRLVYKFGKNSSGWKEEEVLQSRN
The note with it: protein: recombinant; tags: N-terminal GST; dsDNA, one strand shown. An outline of the steps:
as §1

Another assay addresses CRX (Homo sapiens, UniProt O43186 1-299). The note with it: protein: recombinant; tags: N-terminal GST; dsDNA, one strand shown. In outline: as §1
For another assay, the target named is ETV1 (Homo sapiens, UniProt P50549 1-477). The note with it: protein: recombinant; tags: N-terminal GST; dsDNA, one strand shown. An outline of the steps:
as §1

The target of the next assay is T6, ERF (Homo sapiens, UniProt P50548 1-548).
T6 sequence: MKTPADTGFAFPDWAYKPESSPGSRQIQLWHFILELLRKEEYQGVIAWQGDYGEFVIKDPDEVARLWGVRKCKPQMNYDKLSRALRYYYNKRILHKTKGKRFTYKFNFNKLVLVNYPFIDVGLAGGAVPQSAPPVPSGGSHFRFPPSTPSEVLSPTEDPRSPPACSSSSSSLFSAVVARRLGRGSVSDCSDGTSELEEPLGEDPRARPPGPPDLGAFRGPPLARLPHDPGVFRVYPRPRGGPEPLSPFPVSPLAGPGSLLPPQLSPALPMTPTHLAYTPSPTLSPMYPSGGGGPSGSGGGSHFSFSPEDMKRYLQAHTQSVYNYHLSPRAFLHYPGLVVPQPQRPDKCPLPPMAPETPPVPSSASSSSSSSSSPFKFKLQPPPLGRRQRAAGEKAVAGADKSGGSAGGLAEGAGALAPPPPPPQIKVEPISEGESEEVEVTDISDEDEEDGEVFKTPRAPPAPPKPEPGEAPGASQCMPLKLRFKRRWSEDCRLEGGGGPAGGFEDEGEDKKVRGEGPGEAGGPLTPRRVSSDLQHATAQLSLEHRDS
The conditions noted are these: protein: recombinant; tags: N-terminal GST; dsDNA, one strand shown. An outline of the steps:
as §1

A further assay addresses T7, ETV3L (Homo sapiens, UniProt Q6ZN32 1-361).
T7 sequence: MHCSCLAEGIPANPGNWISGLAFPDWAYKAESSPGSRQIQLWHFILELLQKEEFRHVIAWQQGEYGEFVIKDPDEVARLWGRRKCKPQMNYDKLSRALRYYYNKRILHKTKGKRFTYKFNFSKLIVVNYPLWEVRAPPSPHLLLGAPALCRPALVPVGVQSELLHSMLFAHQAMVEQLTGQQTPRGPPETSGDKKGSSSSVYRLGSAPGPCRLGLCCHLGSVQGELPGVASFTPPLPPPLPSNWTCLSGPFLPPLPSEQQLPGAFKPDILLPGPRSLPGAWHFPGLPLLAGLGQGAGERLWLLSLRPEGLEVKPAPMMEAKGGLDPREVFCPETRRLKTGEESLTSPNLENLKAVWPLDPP
The note with it: protein: recombinant; tags: N-terminal GST; dsDNA, one strand shown. In outline:
as §1

A further assay addresses T8, ETS2 (Homo sapiens, UniProt P15036 1-469).
T8 sequence: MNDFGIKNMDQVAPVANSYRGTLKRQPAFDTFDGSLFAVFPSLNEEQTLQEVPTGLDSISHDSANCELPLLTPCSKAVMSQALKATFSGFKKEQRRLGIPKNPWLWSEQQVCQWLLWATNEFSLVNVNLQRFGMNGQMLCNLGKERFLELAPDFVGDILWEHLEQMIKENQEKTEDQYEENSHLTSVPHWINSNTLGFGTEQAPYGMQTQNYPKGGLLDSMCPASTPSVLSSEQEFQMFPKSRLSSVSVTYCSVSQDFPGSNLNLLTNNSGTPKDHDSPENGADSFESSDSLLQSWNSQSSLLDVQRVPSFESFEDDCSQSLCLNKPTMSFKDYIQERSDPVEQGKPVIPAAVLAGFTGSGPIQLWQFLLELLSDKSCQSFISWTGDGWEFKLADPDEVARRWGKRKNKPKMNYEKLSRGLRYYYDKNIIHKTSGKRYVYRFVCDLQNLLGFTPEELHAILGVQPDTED
The note with it: protein: recombinant; tags: N-terminal GST; dsDNA, one strand shown. An outline of the steps:
as §1

The target in a further assay is T9, SPDEF (Homo sapiens, UniProt O95238 1-335).
T9 sequence: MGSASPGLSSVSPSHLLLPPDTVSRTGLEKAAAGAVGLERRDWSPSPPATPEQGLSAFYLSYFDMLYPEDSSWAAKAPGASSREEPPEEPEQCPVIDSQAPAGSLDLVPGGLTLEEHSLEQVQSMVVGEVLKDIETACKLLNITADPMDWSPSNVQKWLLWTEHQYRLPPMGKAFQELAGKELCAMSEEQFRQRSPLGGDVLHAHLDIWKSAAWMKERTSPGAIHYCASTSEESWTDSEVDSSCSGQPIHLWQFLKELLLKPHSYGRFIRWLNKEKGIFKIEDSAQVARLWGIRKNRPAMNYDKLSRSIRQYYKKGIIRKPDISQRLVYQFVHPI
The note with it: protein: recombinant; tags: N-terminal GST; dsDNA, one strand shown. An outline of the steps: as §1

The next assay deals with T10, ETV7 (Homo sapiens, UniProt Q9Y603 1-341).
T10 sequence: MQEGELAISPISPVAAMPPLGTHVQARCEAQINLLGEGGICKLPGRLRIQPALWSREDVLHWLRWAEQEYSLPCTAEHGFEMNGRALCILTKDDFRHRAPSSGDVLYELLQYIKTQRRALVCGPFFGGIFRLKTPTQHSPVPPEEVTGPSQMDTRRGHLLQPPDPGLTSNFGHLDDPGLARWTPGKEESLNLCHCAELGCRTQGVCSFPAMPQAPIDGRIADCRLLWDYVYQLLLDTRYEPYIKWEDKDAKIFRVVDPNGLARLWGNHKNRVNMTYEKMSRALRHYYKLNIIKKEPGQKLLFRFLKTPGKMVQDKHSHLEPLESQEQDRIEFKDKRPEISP
The conditions noted are these: protein: recombinant; tags: N-terminal GST; dsDNA, one strand shown. An outline of the steps:
as §1

The next assay deals with T11, ELF5 (Homo sapiens, UniProt Q9UKW6-2 1-255).
T11 sequence: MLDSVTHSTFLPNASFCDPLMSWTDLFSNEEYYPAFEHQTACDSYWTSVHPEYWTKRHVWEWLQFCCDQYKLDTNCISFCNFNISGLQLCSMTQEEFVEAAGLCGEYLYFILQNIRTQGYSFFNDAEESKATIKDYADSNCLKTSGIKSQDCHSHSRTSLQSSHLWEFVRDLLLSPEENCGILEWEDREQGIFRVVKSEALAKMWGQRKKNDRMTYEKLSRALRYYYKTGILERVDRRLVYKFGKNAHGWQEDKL
The conditions noted are these: protein: recombinant; tags: N-terminal GST; dsDNA, one strand shown. An outline of the steps: as §1

For the next assay, the target named is T12, ETV3 (Homo sapiens, UniProt P41162-2 1-143).
T12 sequence: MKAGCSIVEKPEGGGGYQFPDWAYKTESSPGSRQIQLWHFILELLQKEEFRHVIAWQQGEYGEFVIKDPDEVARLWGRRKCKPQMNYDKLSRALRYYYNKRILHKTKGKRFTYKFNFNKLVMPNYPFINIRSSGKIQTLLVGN
The conditions noted are these: protein: recombinant; tags: N-terminal GST; dsDNA, one strand shown. In outline:
as §1

The target in another assay is ETV6 (Homo sapiens, UniProt P41212 1-452). The conditions noted are these: protein: recombinant; tags: N-terminal GST; dsDNA, one strand shown. An outline of the steps:
as §1

Sequence of ETV1 (P50549 whole entry): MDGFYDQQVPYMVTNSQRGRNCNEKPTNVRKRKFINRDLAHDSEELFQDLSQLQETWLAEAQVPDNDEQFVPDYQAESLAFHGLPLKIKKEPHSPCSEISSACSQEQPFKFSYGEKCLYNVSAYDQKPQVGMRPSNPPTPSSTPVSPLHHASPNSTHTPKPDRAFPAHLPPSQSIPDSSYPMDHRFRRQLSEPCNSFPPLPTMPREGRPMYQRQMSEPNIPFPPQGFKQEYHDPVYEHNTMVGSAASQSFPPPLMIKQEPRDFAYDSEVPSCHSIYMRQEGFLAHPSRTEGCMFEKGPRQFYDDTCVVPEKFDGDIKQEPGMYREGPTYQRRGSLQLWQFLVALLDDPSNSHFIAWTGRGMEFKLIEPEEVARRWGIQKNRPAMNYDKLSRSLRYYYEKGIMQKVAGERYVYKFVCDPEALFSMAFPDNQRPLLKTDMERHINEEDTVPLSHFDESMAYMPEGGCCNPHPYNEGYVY
Sequence of HSF1 (Q00613 whole entry): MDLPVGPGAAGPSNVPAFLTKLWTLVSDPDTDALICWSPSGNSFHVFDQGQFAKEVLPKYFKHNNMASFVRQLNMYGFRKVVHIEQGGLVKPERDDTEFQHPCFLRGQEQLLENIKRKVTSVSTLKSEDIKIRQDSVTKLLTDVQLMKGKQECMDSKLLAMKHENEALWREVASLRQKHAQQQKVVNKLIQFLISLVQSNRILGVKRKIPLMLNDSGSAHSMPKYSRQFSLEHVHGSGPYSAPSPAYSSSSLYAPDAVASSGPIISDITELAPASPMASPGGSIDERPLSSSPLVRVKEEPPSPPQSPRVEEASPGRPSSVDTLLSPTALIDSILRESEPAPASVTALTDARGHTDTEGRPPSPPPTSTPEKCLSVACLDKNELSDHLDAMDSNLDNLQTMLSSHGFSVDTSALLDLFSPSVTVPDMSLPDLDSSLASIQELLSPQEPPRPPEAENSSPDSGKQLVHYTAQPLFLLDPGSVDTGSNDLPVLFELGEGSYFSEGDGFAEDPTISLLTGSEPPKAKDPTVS
Sequence of ETV6 (P41212 whole entry): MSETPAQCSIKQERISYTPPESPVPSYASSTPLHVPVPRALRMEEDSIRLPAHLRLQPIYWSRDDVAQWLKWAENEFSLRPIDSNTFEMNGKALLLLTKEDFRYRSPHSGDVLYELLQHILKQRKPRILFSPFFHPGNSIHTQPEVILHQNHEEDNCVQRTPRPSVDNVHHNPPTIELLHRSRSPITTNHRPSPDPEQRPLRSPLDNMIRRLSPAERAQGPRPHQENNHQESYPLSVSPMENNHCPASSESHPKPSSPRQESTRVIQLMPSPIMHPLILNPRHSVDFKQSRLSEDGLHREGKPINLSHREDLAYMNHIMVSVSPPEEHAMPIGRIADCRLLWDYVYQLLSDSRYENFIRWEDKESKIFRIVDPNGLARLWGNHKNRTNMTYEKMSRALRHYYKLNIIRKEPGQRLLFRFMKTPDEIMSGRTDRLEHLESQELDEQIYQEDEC
Sequence of ETV5 (P41161 whole entry): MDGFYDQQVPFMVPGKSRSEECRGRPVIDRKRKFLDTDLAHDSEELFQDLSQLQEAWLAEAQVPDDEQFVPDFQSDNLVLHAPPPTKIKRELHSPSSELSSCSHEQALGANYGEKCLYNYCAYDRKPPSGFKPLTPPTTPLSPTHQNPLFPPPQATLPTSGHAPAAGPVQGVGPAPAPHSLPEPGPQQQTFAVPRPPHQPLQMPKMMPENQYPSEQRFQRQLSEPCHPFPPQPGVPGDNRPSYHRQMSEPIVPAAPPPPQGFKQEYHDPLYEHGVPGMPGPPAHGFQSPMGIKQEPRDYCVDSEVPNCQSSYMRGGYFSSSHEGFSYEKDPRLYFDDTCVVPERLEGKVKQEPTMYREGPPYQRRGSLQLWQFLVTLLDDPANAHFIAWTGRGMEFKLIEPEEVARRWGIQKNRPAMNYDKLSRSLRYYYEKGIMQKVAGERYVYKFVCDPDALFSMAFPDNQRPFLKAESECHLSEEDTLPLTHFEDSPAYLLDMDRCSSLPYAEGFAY
Sequence of CRX (O43186 whole entry): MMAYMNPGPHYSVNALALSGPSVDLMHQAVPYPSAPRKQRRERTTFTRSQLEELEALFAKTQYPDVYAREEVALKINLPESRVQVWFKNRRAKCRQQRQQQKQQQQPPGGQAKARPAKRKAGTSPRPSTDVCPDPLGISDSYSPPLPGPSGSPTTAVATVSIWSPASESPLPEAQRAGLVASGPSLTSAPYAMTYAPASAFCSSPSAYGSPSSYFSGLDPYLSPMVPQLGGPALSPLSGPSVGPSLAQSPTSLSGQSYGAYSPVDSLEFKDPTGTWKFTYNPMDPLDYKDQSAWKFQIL
Sequence of ELF4 (Q99607 whole entry): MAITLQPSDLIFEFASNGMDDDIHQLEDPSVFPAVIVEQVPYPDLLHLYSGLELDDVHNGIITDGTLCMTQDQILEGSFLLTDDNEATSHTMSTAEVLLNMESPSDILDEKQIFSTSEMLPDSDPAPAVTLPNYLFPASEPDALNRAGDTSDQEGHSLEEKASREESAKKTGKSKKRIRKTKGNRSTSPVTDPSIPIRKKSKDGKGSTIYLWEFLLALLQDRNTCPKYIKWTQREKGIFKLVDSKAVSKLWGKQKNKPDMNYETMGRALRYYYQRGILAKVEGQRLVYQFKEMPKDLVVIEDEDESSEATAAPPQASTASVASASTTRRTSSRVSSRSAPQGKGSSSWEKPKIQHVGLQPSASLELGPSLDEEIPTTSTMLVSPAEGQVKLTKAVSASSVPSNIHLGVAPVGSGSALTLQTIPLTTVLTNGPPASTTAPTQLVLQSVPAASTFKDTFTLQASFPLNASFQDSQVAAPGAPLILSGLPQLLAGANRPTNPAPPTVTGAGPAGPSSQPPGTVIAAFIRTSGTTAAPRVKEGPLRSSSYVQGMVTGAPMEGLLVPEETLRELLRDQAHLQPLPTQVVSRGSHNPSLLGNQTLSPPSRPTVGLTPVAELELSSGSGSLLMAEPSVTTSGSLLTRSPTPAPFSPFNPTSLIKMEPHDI

Consider TTTATA, for which the binding signal with FEV is 1.28 fold enrichment (6-mer frequency, TF over GST control); in the assay with ETV5, 1.24 fold enrichment (6-mer frequency, TF over GST control); in the assay with HSF1 it was 1.54 fold enrichment (6-mer frequency, TF over GST control); with SPIC it was 1.37 fold enrichment (6-mer frequency, TF over GST control); with ELF4 it was 1.36 fold enrichment (6-mer frequency, TF over GST control); in the assay with ELK4, 1.37 fold enrichment (6-mer frequency, TF over GST control). Moreover, the binding signal was 1.26 fold enrichment (6-mer frequency, TF over GST control) with ETV2; 1.36 fold enrichment (6-mer frequency, TF over GST control) with ELF3; 2.05 fold enrichment (6-mer frequency, TF over GST control) in the assay with CRX; 1.31 fold enrichment (6-mer frequency, TF over GST control) with ETV1; 1.4 fold enrichment (6-mer frequency, TF over GST control) in the assay with ERF; 1.42 fold enrichment (6-mer frequency, TF over GST control) in the assay with ETV3L. Moreover, the binding signal was 1.4 fold enrichment (6-mer frequency, TF over GST control) with ETS2; 1.3 fold enrichment (6-mer frequency, TF over GST control) with SPDEF; 1.43 fold enrichment (6-mer frequency, TF over GST control) with ETV7; 1.27 fold enrichment (6-mer frequency, TF over GST control) with ELF5; 1.32 fold enrichment (6-mer frequency, TF over GST control) in the assay with ETV3; 1.38 fold enrichment (6-mer frequency, TF over GST control) with ETV6.
